These results are taken from PubChem BioAssay (EPA / NIEHS).

Molecules are shown by their SMILES. Several values for one entry are separate records, joined by “and”; a condition that tells them apart may be missing. Equal values may be shown once. Records with an inconclusive call do not appear. Activity calls are given as the source filed them. Rule for the calls: active = hit-call score of the fitted dose curve at least 0.9, where 1 is the maximum; inconclusive = response in the unintended direction; inactive = score below 0.9.

The nature of the test: CCTE_Shafer_MEA_acute_LDH: CCTE's Lactate Dehydrogenase Assay for Cytotoxicity in the Neural Acute Assay, Shafer Lab (AID 2284086).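 Note: active means LDH release rises above DMSO vehicle level.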 How it is done: CCTE_Shafer_MEA_acute assay is conducted using Axion Biosystems 48 well microelectrode array (MEA) plates and Maestro recording system. Each well of the MEA plate contains a grid of 16 microelectrodes embedded in the culture surface. Electrically active cells, such as neurons, can be cultured over the electrodes, and electrical activity in these cells can be recorded extracellularly. The spontaneous firing of neurons is captured from each electrode on a microsecond timescale providing both temporally and spatially precise data. […] The CCTE_Shafer_MEA_acute assay uses primary cultures of rat cortical neurons. As these cultures mature over time, neural networks develop functional activity and form cohesive networks in which electrical activity can be highly coordinated. Baseline 40-minute recordings are made on days post-plating 13 or 15, followed by a secondary 40-minute recording after chemical exposure.CCTE_Shafer_MEA_acute_LDH is a component of the CCTE_Shafer_MEA_acute assay. It measures the lactate dehydrogenase enzyme activity using spectrophotometry.Data from the assay component CCTE_Shafer_MEA_acute_LDH was analyzed into 1 assay endpoint. This assay endpoint, CCTE_Shafer_MEA_acute_LDH, was analyzed in the positive analysis fitting direction relative to DMSO as the negative control and baseline of activity. Using a type of viability reporter, gain-of-signal activity can be used to understand cell viability.
Immediately following the 40 min recording in the presence of compounds, 50 uL of media was removed from each well and transferred to a sterile 96-well plate. This was used to determine LDH released from cells during compound exposure using a kit from Promega where absorbance was determined in a Molecular Devices VersaMax plate reader at 490 nm.
As for `CCC(C)c1ccc(O)cc1` (centres undefined), the outcome was inactive.

As for `ClC1=C(Cl)C2(Cl)C3C(Cl)C=CC3C1(Cl)C2(Cl)Cl` (centres undefined), the compound was called inactive. Consider `[Cl-].[Cl-].[Hg+2]`, for which the concentration at half-maximal activity (AC50) – broadly, the concentration at which the activity in the assay is half-maximal – was 30.6 µM (active). Regarding `Clc1ccc(C(c2ccc(Cl)cc2)C(Cl)Cl)cc1`, the call was inactive. As for `O=C(Oc1ccc(Br)cc1)N1CCN2CCC1CC2`, the result was inactive.

`CC(C)(C)C(O)(CCc1ccc(Cl)cc1)Cn1cncn1` (centres undefined): the call was inactive.

As to `N#CC(Br)Br`, the compound was called inactive. Consider `CC(C)(OOC(C)(C)c1ccccc1)c1ccccc1`, for which the outcome was inactive. With `O=P(OCCCl)(OCCCl)OCCCl`, the outcome was inactive.

Consider `CCC[CH2][Sn]([Cl])([CH2]CCC)[CH2]CCC`, for which the AC50 was 29.7 µM (active) and 15 µM (active). With `CC(C)(O)c1cnn2c(-c3ccc(F)c(-c4c(F)cccc4C#N)c3)cnc2n1`, the call was inactive. Regarding `CCCCOC(=O)c1ccccc1C(=O)OCc1ccccc1`, the compound was classed as inactive. For `O=C(N[C@H](c1ccccc1)[C@@H]1CN2CCC1CC2)c1c(Cl)ccc(C(F)(F)F)c1Cl`, the compound was called inactive.

On to `CCN(CC)CCO`, for which the result was inactive. Regarding `Cc1cc(N=Nc2ccccc2C)ccc1N`, the outcome was inactive. Regarding `CCCCCCCCn1sccc1=O`, the compound was called inactive. Regarding `c1ccc(N=Nc2ccccc2)cc1`, the outcome was inactive. `CC(C)COC(=O)c1ccccc1C(=O)OCC(C)C`: the outcome was inactive. For `ClC1=C(Cl)[C@]2(Cl)[C@H]3[C@H]([C@@H]4C=C[C@H]3C4)[C@@]1(Cl)C2(Cl)Cl`, the compound was classed as inactive. Same read-out and setting: for `C[N+](C)(C)CC1CO1` (centres undefined) the value was “inactive”; for `Clc1ccc(C(c2ccc(Cl)cc2)C(Cl)(Cl)Cl)cc1`, “inactive”; for `O=Cc1ccco1`, “inactive”. In the case of `Cc1ccc(N)c(N)c1`, the call was inactive. Same read-out and setting: in the case of `ClCCOCCCl` it was “inactive”.
